Screens as filed in PubChem BioAssay.
The list is not random: actives were taken first. Their share in the collection is about 2.9%.
B2AR arrestin – qHTS assay of beta-arrestin-biased ligands of beta2-adrenergic receptor. actives 0.02% (n = 330,000). AID 492947, 2010. Potency, µM (titrated, usually from 46.1 µM), for inactives: at the highest dose activation, most hits filed as activators. beta-arrestin recruitment to beta2AR, cell-based reporter; active = well fitted activation curve with a large enough effect; inconclusive = small, poorly fitted or top-dose-only effect;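 note: potency is the fitted concentration of half-maximal effect; 0% = DMSO controls and full agonism = EC100 isoproterenol or metaproterenol; nearly all actives have a fitted effect of over 65% in size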
D3 ag – qHTS of D3 Dopamine Receptor Agonist: qHTS. D(3) dopamine receptor (Homo sapiens), P35462. D3R DiscoveRx beta-arrestin cells, luminescence, 90 min. max activation, %. actives 0.58% (n = 410,000). AID 652048, 2013; in the data active = max activation above about 30%; note: 0% is about no effect
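Agonist mode: compounds and dopamine controls were applied to plated cells for 90 min at 37 degrees C after an overnight attachment at 1500 cells/well. Luminescent read-out followed 30 - 60 minutes at room temperature with DiscoveRx detection reagent.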
D3 antag – qHTS of D3 Dopamine Receptor Antagonist: qHTS. max response, negative = inhibition, %. D(3) dopamine receptor (Homo sapiens), P35462. actives 2.5% (n = 360,000). D3R cells, DiscoveRx beta-arrestin luminescence, antagonist mode; active compounds read low; in the data active = max response below about -50%; inconclusive = no clear call, values can overlap the other calls; note: % is set by controls: 0 for no effect and ±100 for the full control effect
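Cells plated overnight at 1500 cells/well, then exposed to library compounds with dopamine controls for 90 minutes at 37 degrees C. DiscoveRx reagent added for 30–60 minutes at room temperature; luminescence read, quantitative HTS format.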
TSHR antag – Antagonists of the Thyroid Stimulating Hormone Receptor: HTS campaign | Thyrotropin receptor (Homo sapiens), P16473 | TSHR-expressing cells, TSH-stimulated cAMP HTRF, 2 h; active compounds read low | activity change, negative = inhibition, % at 11.5 µM | actives 0.2% (n = 330,000) | AID 504810, 2011;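 active = activity change below a set negative limit, meaning inhibition stronger than a set level, cut at about -70% in these data; inconclusive = activity change between two set negative limits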; note: % is set by controls: 0 for no effect and ±100 for the full control effect
Target sequence (P16473 whole entry, looked up): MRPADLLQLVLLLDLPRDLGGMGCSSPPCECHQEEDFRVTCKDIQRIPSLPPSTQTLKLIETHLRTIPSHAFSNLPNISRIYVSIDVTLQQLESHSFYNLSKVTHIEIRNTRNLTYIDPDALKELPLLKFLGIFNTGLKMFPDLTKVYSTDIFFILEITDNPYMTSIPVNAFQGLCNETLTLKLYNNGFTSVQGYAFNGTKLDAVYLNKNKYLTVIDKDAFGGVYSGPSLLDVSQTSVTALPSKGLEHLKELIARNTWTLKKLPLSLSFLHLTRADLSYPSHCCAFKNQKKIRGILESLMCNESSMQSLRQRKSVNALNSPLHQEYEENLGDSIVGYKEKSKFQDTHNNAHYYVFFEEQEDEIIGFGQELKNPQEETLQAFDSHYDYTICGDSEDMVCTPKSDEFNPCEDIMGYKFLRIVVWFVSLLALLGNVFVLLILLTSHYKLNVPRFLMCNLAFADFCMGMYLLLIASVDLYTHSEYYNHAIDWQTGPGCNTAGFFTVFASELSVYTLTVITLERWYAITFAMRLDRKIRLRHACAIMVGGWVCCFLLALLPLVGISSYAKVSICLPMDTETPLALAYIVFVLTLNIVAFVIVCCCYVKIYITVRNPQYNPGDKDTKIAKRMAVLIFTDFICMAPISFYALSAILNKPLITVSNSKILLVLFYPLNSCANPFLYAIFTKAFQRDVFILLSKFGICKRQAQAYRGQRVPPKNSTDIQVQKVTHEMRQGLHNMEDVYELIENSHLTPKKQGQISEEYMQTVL
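Cell-based HTRF cAMP assay; TSHR cells + compound, TSH EC80 (4nM final), 2 h, 37 deg C. Lysis with anti-cAMP cryptate and cAMP-d2, 30 min RT, read 665/620 nm.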
* hit, by the source's call; ? = inconclusive; / = not tested or not shown.

SMILES | B2AR arrestin | D3 ag | D3 antag | TSHR antag
c1ccc(OCCN2CCOCC2)cc1 | 1% | -12 | -6 | 11
Cc1ccc(C(NC(=O)C2CCN(CCOc3ccccc3)CC2)c2ccccn2)cc1 (centres undefined) | / | 7 | -70* | /
COC(=O)C1=C(Cn2cnc3ccccc32)NC(=O)NC1c1cc(C)ccc1C (centres undefined) | 0% | 40* | 59 | 5
CC(COc1ccccc1)N1CCC(CO)(Cc2ccccc2)CC1 (centres undefined) | 0% | -9 | -89* | 3
COc1ccccc1N1CCN(CCN2C(=O)CC(=C3c4ccccc4-c4ccccc43)C2=O)CC1 | / | -7 | -76* | /
CCN1CCN(C(=S)c2ccc(O)cc2)CC1 | -1% | -2 | -1 | 3
COC(=O)c1c(C(=O)OC)c2c(-c3ccccc3)cc3cccc1n32 | / | 34* | 93 | /
COc1ccc(CCNC(=O)c2nnn(CC(=O)Nc3ccc(C)cc3C)c2N)cc1OC | 0% | -3 | -15 | -82*
CCCCCNCc1ccc(Br)cc1 | 0% | -35 | ? | 3
CCN(CC)CCC(=O)N1C/C(=C/c2ccccc2)C(=O)/C(=C\c2ccccc2)C1 | / | -14 | -1 | /
Cc1cc(-c2nnc3n2N=C(C(C)(C)C)CS3)n[nH]1 | 0% | -7 | -52* | -6
Cc1ccc(-c2nc(SCC(=O)NCc3ccco3)c3c(=O)n(C)c(=O)n(C)c3n2)cc1 | / | 5 | / | /
COc1ccc(OC)c(NC(=O)CCCc2nnc3n(C(C)C)c(=O)c4sccc4n23)c1 | / | 8 | / | /
Cc1sc2nc(Cc3ccccc3)[nH]c(=O)c2c1-c1ccccc1 | -1% | -18 | -1 | 9
O=C(Nc1ccc(S(=O)(=O)NC2=NCCCCC2)cc1)c1ccc(Cl)c([N+](=O)[O-])c1 | -1% | -1 | -26 | -19
O=C(NCCc1cccs1)c1ccc(Cn2c(SCc3ccc(F)cc3)nc3cccnc32)cc1 | / | 1 | / | /
CSc1nc(NCC(C)O)c2c3c(sc2n1)CN(C)CC3 (centres undefined) | 0% | -2 | 29 | -11
Cc1cccc(C(=O)OCC(=O)NCc2cccs2)c1 | 0% | 2 | 2 | 1
COc1ccc(-c2nc3ccc(C4=NNC(=O)CC4C)cc3[nH]2)cc1 (centres undefined) | / | -2 | / | /
O=C1NC[C@@H](CCCCN2C[C@H](Cc3ccccc3)N(CCc3ccc(O)cc3)C(=O)C2=O)N(CC2CCCCC2)C1=O | / | -7 | 0 | /
CSc1ncnc2c1ncn2CCCN1CCN(c2ncccn2)CC1 | / | 38* | 0 | /
COc1cc(NC(=O)CCc2c(C)nn(-c3ccc(N4CCCCC4)nn3)c2C)cc(OC)c1OC | / | 73* | / | /
Cc1cccc(OCc2nc3ccccc3n2C)c1 | 0% | 0 | 0 | 8
COC1=CC(=O)C=C(OC)C1=O | / | -93 | -121* | /
O=C(NNC1=Nc2ccccc2SC1)c1ccccc1F | 0% | -11 | 0 | -3
SMILES | B2AR arrestin | D3 ag | D3 antag | TSHR antag
COc1ccc(C(=O)c2c(-c3ccc(OC)cc3)oc3ccccc23)cc1 | 0% | -21 | -63* | -19
CCOC(=O)c1sc2nc(CSc3ccccc3)nc(N3CCCN(C)CC3)c2c1C | 0% | -4 | -62* | 32
O=C(C(c1ccccc1)c1ccccc1)N1CCCc2ccccc21 | -1% | 0 | -61* | 28
Cc1cc(C(=O)N/N=C/c2sccc2C)no1 | 0% | -24 | -13 | 8
COc1ccc(Cl)cc1NC(=O)Cn1nnc(C(=O)NCCc2ccc(OC)c(OC)c2)c1N | 0% | -2 | 11 | -9
COc1ccc(OC)c(NC(=S)NCCC(c2ccccc2)c2ccccc2)c1 | / | -1 | -22 | /
Cc1noc(C)c1C(=O)N1CCC1(C)C(=O)NS(=O)(=O)c1cccc(OC(F)F)c1 (centres undefined) | / | 11 | 6 | /
O=C(CN1C=NS(=O)(=O)c2ccccc21)Nc1ccc(Br)cc1 | / | -21 | / | /
CCOc1ccc(NC(=O)CN2C(=O)C3(SCC(=O)N3c3ccc(F)cc3)c3ccccc32)cc1 (centres undefined) | / | 1 | / | /
CCn1c(SC)nc2cc(S(=O)(=O)N3CCCCC3)ccc21 | 1% | -2 | -27 | 19
COc1ccc(F)cc1C(=O)C1CCCN(Cc2c(C)n(C)n(-c3ccccc3)c2=O)C1 (centres undefined) | -1% | -20 | -55* | -5
C#CCN(C[C@@H]1[C@@H](OC(=O)NC2CCCC2)[C@@H](OC(=O)NC2CCCC2)Cn2c(=O)ccc(=O)n21)S(=O)(=O)c1ccc(C)cc1 | / | -13 | -64* | /
CC1CCN(CC(C)OC(=O)c2ccc3c(c2)OCCO3)CC1 (centres undefined) | 0% | -14 | -75* | 11
O=C(C[C@@H]1C[C@H]2c3cc(NC(=O)C4CCC4)ccc3O[C@H]2[C@@H](CO)O1)NCc1ccc(-c2ccccc2)cc1 | / | -7 | ? | /
COc1ccccc1NC(=O)CN(C)S(=O)(=O)c1cccc2cccnc12 | -1% | 0 | 5 | -3
COc1ccc(-c2noc(CCC(=O)N3CCN(c4cccc(OC)c4)CC3)n2)cc1 | -1% | 44* | 102 | -15
COCCN1CSC(=S)N(Cc2ccco2)C1 | 0% | 4 | 15 | -3
Cc1cccc(C)c1N(CC(=O)Nc1cc(Cl)ccc1Oc1ccccc1)S(C)(=O)=O | 0% | 0 | -54* | -2
C=C(C)COc1ccc(-c2[nH]ncc2-c2ccccc2OC)c(O)c1 | -1% | -3 | -63* | -5
COc1ccc([C@@H]2COc3c(ccc4c3C=CC(C)(C)O4)C2)c(OC)c1 | / | 33* | 0 | /
O=C(Cc1ccc(F)cc1)N1CCC(CC2CC(c3ccc(Cl)cc3)=NO2)(C(=O)NCC2CCCCC2)CC1 (centres undefined) | 0% | -33 | 6 | -2
O=S(=O)(Nc1ccc(S(=O)(=O)Nc2ccccc2)cc1)c1ccccc1 | 0% | -3 | 13 | 4
Cc1ccc(NCc2nnc(SCCN3CCCCC3)n2CC2CCCO2)c(C)c1 (centres undefined) | 0% | 2 | -54* | 15
C[C@H](CO)N1C[C@H](C)[C@@H](CN(C)C(=O)NC2CCCCC2)Oc2c(NS(=O)(=O)c3ccc(F)cc3)cccc2C1=O | 0% | 31* | -11 | 12
COc1ccc([C@H]2C[C@@H](n3cc(-c4ccc(F)cc4)nn3)[C@H](O)CN2C(=O)c2cccs2)cc1 | / | 3 | -4 | /
Cc1ccc([N+](=O)[O-])cc1NC(=O)CCCOc1ccccc1 | 0% | -1 | -64* | 25
O=C(Nc1ccccc1)N1CCN(c2nc(-c3ccccc3)ns2)CC1 | 0% | 36* | 11 | -7
O=S(=O)(CCSc1nc2ccccc2o1)c1nc2ccccc2s1 | -1% | -11 | -62* | -25
CCOc1ccc(NC(=O)C(=O)NCCN2CCN(C(=O)c3ccc(C)cc3)CC2)cc1 | 0% | -22 | -60* | -11
